# Compounds with a hit are over-represented: about 6.7% of the library has one in this group of screens.
# C diff HTS = inhibitors of Clostridium difficile growth | growth activity, negative = inhibition, % at 16 µg/mL (by protocol) | 0.25% of 86,000 active | Clostridium difficile clinical isolate growth, OD600, 24 h; hits give low values | AID 1259249;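 active = mean growth activity at or below -80% and every replicate also at or below -80%; inconclusive = mean at or below -80% but some replicate above -80%; inactive = mean growth activity above -80%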;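 note: 0% = DMSO wells and -100% = levofloxacin 16 µg/mL wells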
# T cruzi growth-1 = T. cruzi proliferation inhibition | T. cruzi beta-gal in NIH3T3, GalScreen luminescence, 90 h | inhibition, % at 8.34 µM | 5.9% of 77,000 active | AID 624255;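 active = mean inhibition above about 93%, with at least 55% of replicates each passing it, limit read from the data, passing the limit was not always enough; inconclusive = only one of those two conditions holds; inactive = neither condition holds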
# Pf Dd2 growth = blocks growth of Plasmodium falciparum Dd2 parasites; P. falciparum Dd2 growth, SYBR Green, 72 h; hits give low values; activity change, % at 10 µM; 2.3% of 94,000 active; AID 1159554; in the data active = activity change below about -80%; inconclusive = no clear call, values can overlap the other calls
# T cruzi growth-2 = blocks T. cruzi growth in NIH3T3 host cells; T. cruzi beta-gal in NIH3T3, GalScreen luminescence, 90 h; inhibition, % at 8.35 µM; 72% of 5,600 active; shares compounds with T cruzi growth-1; AID 651739;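 active = mean replicate inhibition above about 95% and at least 55% of replicates individually reaching it, limit read from the data; inconclusive = only one of the two criteria is met; inactive = neither criterion is met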
# T cruzi growth-3 = Trypanosoma cruzi proliferation inhibition | shares compounds with T cruzi growth-1 | T. cruzi beta-gal in NIH3T3, GalScreen luminescence, 90 h | inhibition, % at 2.09 µM | 21% of 5,600 active | AID 651740;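 active = mean inhibition above about 95%, with at least 55% of replicates also reaching it, limit read from the data; inconclusive = meets just one of the two conditions; inactive = meets neither condition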;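 note: plate controls were neutral control median for no effect and positive control median for full effect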
# 3T3 cytotox = kills mouse NIH/3T3 fibroblasts; 14% of 5,600 active; cytotoxicity (signal decrease), % at 8.35 µM; NIH/3T3 viability, CellTiter-Glo ATP luminescence, 90 h; shares compounds with T cruzi growth-1;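 active = mean signal decrease across replicates above about 35% based on untreated-well scatter, with enough replicates individually passing, limit read from the data; inconclusive = no rule stated though some were filed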;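 note: 0% = median of neutral control wells and 100% = median of positive control wells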
# 3T3 cytotox 2 = NIH/3T3 (mouse) viability loss; shares compounds with T cruzi growth-1; NIH/3T3 viability, CellTiter-Glo ATP luminescence, 90 h; inhibition, % at 24.9 µM; 56% of 5,600 active; AID 651744;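 active = mean loss of cell viability signal at or above a set limit, and enough replicates individually reaching it; inconclusive = meets only the mean limit or only the replicate share; inactive = meets neither condition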;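 note: 0% = median of neutral control wells and 100% = median of positive control wells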
# Numbers without * were called inactive; ? = inconclusive; / = no result given.
SMILES,C diff HTS,T cruzi growth-1,Pf Dd2 growth,T cruzi growth-2,T cruzi growth-3,3T3 cytotox,3T3 cytotox 2
OC[C@H]1[C@H](c2ccc(-c3ccccc3F)cc2)[C@@H]2CN(Cc3ccncc3)CCCCN12,-8,106*,-17,101*,74,30,103*
CC(C)C#Cc1ccc2c(c1)O[C@@H](CN(C)Cc1cncnc1)[C@@H](C)CN([C@H](C)CO)S2(=O)=O,5,30,-3,/,/,/,/
Cc1cccc(S(=O)(=O)N2C[C@@H](O)COC[C@@H]3O[C@H](CC(=O)N4CCN(C)CC4)CC[C@H]32)c1,-4,8,13,/,/,/,/
COc1ccc(C(=O)Nc2ccc3c(c2)C(=O)N(C)C[C@@H](OC)[C@@H](C)CN[C@@H](C)CO3)cc1,/,-13,-7,/,/,/,/
C[C@H](CO)N1C[C@H](C)[C@@H](CN(C)C(=O)C2CCC2)Oc2cc(C#CCN(C)C)ccc2S1(=O)=O,0,106*,-9,99*,93,19,8
COc1ccc(S(=O)(=O)N(C)C[C@H]2Oc3ccc(NS(=O)(=O)c4ccc(C)cc4)cc3C(=O)N([C@H](C)CO)C[C@@H]2C)cc1,-2,/,-26,/,/,/,/
C[C@H]1CN([C@@H](C)CO)C(=O)Cc2cc(NC(=O)Nc3cccc4ccccc34)ccc2O[C@@H]1CN(C)CC1CCCCC1,-1,80,-26,/,/,/,/
C[C@H]1CN([C@@H](C)CO)S(=O)(=O)c2ccc(C#CCN(C)C)cc2O[C@@H]1CN(C)Cc1cccnc1,-1,104*,-42,110*,108*,8,15
CCCC(=O)Nc1ccc2c(c1)C(=O)N(C)[C@H]1CC[C@@H](CC(=O)NCc3ccccc3F)O[C@H]1CO2,-1,-64,-14,/,/,/,/
OC[C@H]1[C@@H](c2ccc(/C=C/c3ccccc3)cc2)[C@@H]2CN(Cc3cncnc3)CCCCN12,5,102*,-76,106*,34,21,105*
O=S(=O)(c1ccc(F)cc1)N1CCCCN2[C@H](C1)[C@@H](c1ccc(-c3ccccc3)cc1)[C@@H]2CO,6,103*,10,108*,74,13,62*
Cc1ccc(-c2ccc3c(c2)O[C@@H](CN(C)C(=O)Nc2ccc(F)cc2)[C@@H](C)CN([C@H](C)CO)S3(=O)=O)cc1,4,122*,-7,108*,89,55*,45*
COc1cccc(CN2CCC3(CC2)CN(C(=O)Nc2ccc(F)cc2)[C@H](CO)c2c3c3ccc(OC)cc3n2C)c1,52,/,-35,/,/,/,/
COc1ccc(S(=O)(=O)N(C)C[C@H]2OCCCC[C@@H](C)Oc3ccc(NS(=O)(=O)c4ccc(Cl)cc4)cc3C(=O)N([C@H](C)CO)C[C@@H]2C)cc1,-18,/,-28,/,/,/,/
COc1ccc(NC(=O)Nc2ccc3c(c2)[C@H]2C[C@@H](CC(=O)N(C)C)O[C@@H](CO)[C@H]2O3)cc1,-2,2,10,/,/,/,/
CCCN1[C@@H]2c3ccc(C4=CCCC4)c(=O)n3C[C@@H]2[C@@H](CO)[C@@H]1C(=O)NCC,-3,32,12,/,/,/,/
CN1c2ccc(-c3cccc(F)c3)cc2[C@@H]2[C@@H](CCN2C(=O)C2CCOCC2)[C@H]1CO,-6,59,3,/,/,/,/
C/C=C/c1ccc([C@@H]2[C@H]3CN(C(=O)Nc4ccc(F)cc4)CCCCN3[C@H]2CO)cc1,31,?,-11,112*,74,33,106*
CCC(=O)N1[C@H](CO)[C@@H](c2ccc(/C=C/c3ccccc3)cc2)C12CN(S(C)(=O)=O)C2,-9,/,-8,/,/,/,/
C[C@H](CO)N1C[C@H](C)[C@@H](CN(C)C(=O)C2CCC2)Oc2cc(-c3ccncc3)ccc2S1(=O)=O,/,71,-10,/,/,/,/
CC(C)CC#Cc1ccc2c(c1)O[C@H](CN(C)C(=O)c1cnccn1)[C@H](C)CN([C@@H](C)CO)S2(=O)=O,-4,/,14,/,/,/,/
O=C(CN1CCOCC1)N[C@@H]1CC[C@@H](CCn2cc(C3CC3)nn2)O[C@@H]1CO,3,/,6,/,/,/,/
O=C(Nc1ccc(C(F)(F)F)cc1)Nc1ccc2c(c1)[C@H]1C[C@H](CC(=O)N3CCc4ccccc4C3)O[C@H](CO)[C@H]1O2,22,?,-70,85,110*,54*,106*

# Source: PubChem BioAssay
